From PubChem BioAssay AID588338 (NMMLSC, 2011) come the findings set out here.

SMILES strings stand for the structures. Several values for one entry are separate records, joined by “and”; a condition that tells them apart may be missing. Equal values may be shown once. Hit rate of the full screen: of about 1,300 compounds, about 20 (2%) were called active.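 How the source made its calls: active means inhibition above 50%, about 3 SD of the inhibition seen with non-fluorescent compounds; inactive means the rest.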 These entries were drawn from the full list.

This test in a line: interference with GST/GSH bead binding – biochemical, cherry pick 1, flow cytometry, artefact control for arrestin-AP2 inhibitor project, confirmation (AID 588338).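 Further: fluorescein maleimide labelled GST captured on 4 micron glutathione beads; higher means more loss of bead fluorescence from quenching or blocked binding.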 As to conditions: GST-fluorescein binding to GSH beads, fluorescence, counter-screen; at 10 µM; active compounds read high. (In general: In flow cytometry, cells or beads pass a laser one at a time.)
As to `COc1cccc(-n2c(SCC(=O)c3c[nH]c4ccccc34)nc3ccccc3c2=O)c1`, the inhibition is 57.9% (active).
As for `Cc1cc(C(=O)Nc2ccc(C)c(S(=O)(=O)N3CCOCC3)c2)c2ccccc2n1`, the figure is 3.01% (inactive).
As for `CC(CN1CCCCC1)OC(=O)c1ccccc1Cl` (centres undefined), the figure is 0.92% (inactive).
The same measure for `Cc1ccc(CN2C(=O)CCC2C(=O)NCCCN2CCCCC2C)cc1` (centres undefined): -11.5% (inactive); for `O=C(NCC1(N2CCCCC2)CCCCC1)c1cccc(S(=O)(=O)Nc2ccccc2Cl)c1`: -0.81% (inactive); for `Cc1cccc(Nc2ccccc2C(=O)NCc2ccco2)c1C`: -4.39% (inactive).
Consider `Cc1ccc(C2(C)NC(=O)N(CC(=O)Nc3ccccc3C(=O)N3CCCCC3)C2=O)cc1` (centres undefined), for which the inhibition is -3.63% (inactive).
As for `CCOc1ccc(-c2nnc(-c3ccco3)o2)cc1`, the inhibition was -7.89% (inactive).
The same measure for `Cc1ccc(S(=O)(=O)/N=C(/Nc2ccccn2)c2ccc(Cl)cc2)cc1`: -4.23% (inactive); for `O=c1[nH]c2ccccc2n2c(-c3ccccc3)nnc12`: 36.4% (inactive); for `Cc1ccc(C)c(NC(=S)NNC(=S)Nc2ccc(C(C)C)cc2)c1`: 0.62% (inactive).
The same measure for `CC(C)C[C@H](NC(=O)N1CCn2c1nc1ccccc12)C(=O)NC1CC1`: -5.48% (inactive).
As for `O=C(NCc1ccco1)c1ccc(CS(=O)(=O)Cc2ccc(F)cc2)o1`, the figure is -8.88% (inactive).
Take `Cc1cc(C)cc(Oc2nc3c(C)cccn3c(=O)c2/C=C(\C#N)C(=O)NC2CCS(=O)(=O)C2)c1` (centres undefined): the inhibition is -0.21% (inactive).
For the compound `Cc1ccc(S(=O)(=O)N2CCN(C(=O)c3ccccc3-c3nc4ccccc4s3)CC2)c(C)c1`, the inhibition is -4.41% (inactive).
The same measure for `Cc1ccc(S(=O)(=O)N2CCCCC2)cc1NC(=O)c1cccnc1`: -0.2% (inactive); for `CC(NCCc1ccc(S(N)(=O)=O)cc1)C(=O)NCc1ccccc1` (centres undefined): 1.19% (inactive).
As for `COc1ccc(/C=C2\SC(=S)N(CCC(=O)Nc3ccccn3)C2=O)cc1OC`, the figure is -0.03% (inactive); as for `CN(C)c1ccc(NC(=O)c2ccncc2)c2ccccc12`, -4.94% (inactive); as for `NS(=O)(=O)c1ccc2nc(NC(=O)C3=COCCO3)sc2c1`, -9.07% (inactive).
The same measure for `Cc1ccc(CNC(=O)C2CC(=O)N(C3CCCCCCC3)C2)cc1` (centres undefined): -4.09% (inactive); for `NC(=O)C1CCN(C(=O)CC2C(=O)NCCN2Cc2cccc(Oc3ccccc3)c2)CC1` (centres undefined): -3.68% (inactive); for `Cc1cccc(C)c1NC(=O)C(Cl)C(=O)c1ccccc1` (centres undefined): -5.59% (inactive).
`CCn1c(=O)n(CC)c2cc(N3CCCC3)c(NC(=O)c3ccccc3Br)cc21`: the inhibition was -4.23% (inactive).
The same measure for `Cc1ccc(Cl)cc1-c1ccc(/C=N/n2cnnc2)o1`: -2.14% (inactive).
As for `COc1ccc(CCNc2ncnc3c2nnn3Cc2ccccc2)cc1`, the figure is 4.82% (inactive).
The same measure for `CC(C)c1nnc(NC(=O)CCC(=O)N2CCN(c3cccc(Cl)c3)CC2)s1`: -10.6% (inactive).
For the compound `Cn1c(=O)c([N+](=O)[O-])c(Oc2ccccc2)c2ccccc21`, the inhibition is -0.63% (inactive).
The same measure for `Cc1ccc(OCCCC(=O)Nc2ccc3c(c2)OCCO3)cc1`: -3.79% (inactive); for `C/C(=N\Nc1ccc([N+](=O)[O-])cc1)c1ccc(-n2nncc2C(C)(C)C)cc1`: 2.54% (inactive); for `CCC(C(=O)OC)n1cnc2c(oc3ccccc32)c1=O` (centres undefined): -1.51% (inactive).
As for `CC(Oc1ccccc1)C(=O)NN1Cc2ccccc2C1=N` (centres undefined), the figure is -4.56% (inactive).
The same measure for `CCCc1ccc(-c2csc(NC(=O)Cc3cccs3)n2)cc1`: -4.6% (inactive); for `CCOC(=O)N1CCN(C(=O)CNC(=O)Cc2ccc(Cl)cc2)CC1`: -12.7% (inactive); for `COc1cc2c(cc1OC)CN(C(=O)c1cc(=O)c3ccccc3o1)CC2`: -0.62% (inactive).
Turning to `CC(C)(C)c1ccc(C(=O)NCCn2c(N)c(C#N)c3nc4ccccc4nc32)cc1`, the inhibition is 1.49% (inactive).
As for `Brc1ccccc1C1Nc2cccc3cccc(c23)N1`, the figure is 1.35% (inactive); as for `O=C(c1ccc(S(=O)(=O)NCc2ccco2)cc1)N1CCN(c2ccccc2)CC1`, 8.86% (inactive); as for `CC(=O)NCCNC(=O)c1cc(-c2cccc3ccccc23)nc2ccccc12`, 8.05% (inactive).
As for `O=C(C1CCCO1)N1CCN(S(=O)(=O)c2ccc(Br)cc2)CC1` (centres undefined), the figure is -16.4% (inactive).
As for `CCC(=O)Nc1nc2ccccc2n1Cc1ccccc1C`, the figure is 6.47% (inactive); as for `COC(=O)C1CC2=C(CC(C)(C)CC2=O)N(c2ccccc2)C1=O` (centres undefined), -0.09% (inactive).
`CC(NC(=O)c1cc2cc(Cl)ccc2oc1=N)c1ccccc1` (centres undefined): the inhibition was -2.36% (inactive).
On to `Cc1ccc(Nc2ccc(C(N)=O)cc2[N+](=O)[O-])cc1`, for which the inhibition is -6.5% (inactive).
As for `CCOc1ccc(C(=O)NC2CCN(CC(=O)NCc3cccs3)CC2)cc1`, the figure is -10.1% (inactive); as for `Cc1cc(C(=O)OCC(=O)c2c(N)n(C)c(=O)n(C)c2=O)c(C)o1`, -2.19% (inactive) and 1.72% (inactive); as for `Cc1cccc(NC(=S)NC(=O)c2ccc(Br)o2)c1`, -2.99% (inactive).
With `COC(=O)c1cc(NC(=O)c2nn(C)c(=O)c3ccccc23)cc(C(=O)OC)c1`, the inhibition is -0.11% (inactive).
As for `Cn1c(=O)c2c(nc(N/N=C/c3cccs3)n2Cc2ccc(Br)cc2)n(C)c1=O`, the figure is 0.63% (inactive).
For `CN(C(=O)COC(=O)c1cc(=O)[nH]c2ccccc12)C1CCCCC1`, the inhibition is -4.98% (inactive).
In the case of `Cc1ccc(OCCCCc2c(C)n[nH]c2C)cc1`, the inhibition is -8.59% (inactive).
The same measure for `COc1cc2c(cc1NC(=O)COC(=O)/C=C/c1ccccc1)oc1ccccc12`: -10.3% (inactive).
The same measure for `CN1C(=O)/C(=C/c2ccco2)SC1=Nc1cccc(C(=O)O)c1`: 0.38% (inactive); for `COCCNC(=O)Nc1ccc2nc(-c3ccco3)c(-c3ccco3)nc2c1`: 22.4% (inactive).

What is called inhibition is the drop in the measured response relative to a control, in per cent.
